Reference: PubChem BioAssay AID1159580 (chemical genetic matrix, 2015)
Where “and” joins values, the source holds several entries; their conditions need not be identical. Equal entries are not always repeated. In all, about 5,500 compounds went through this assay and about 2,000 (36%) were called active. About 18% were inconclusive and are not listed. Rule as the data show it: active = normalized growth mostly below about 0.91 (no sharp cut-off); inconclusive = no clear call, values can overlap the other calls; inactive = mostly above about 0.92. The list shows a part of the results.

Assay: chemical genetic growth profiling, strain panel (AID 1159580);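 also: tested at 20 µM; growth read once vehicle control cultures reached saturation at 30 °C; 1 = growth at the plate median or of vehicle wells; lower values mean less growth of the strain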
Details: S. cerevisiae deletion strains, growth OD

Measured: normalized growth

CCOc1ccc(NC(C)=O)cc1
inactive: locus YAL013W, strain DEP1, stronger effect = lower value 1.02 | locus YAL021C, strain ccr4, stronger effect = lower value 1.01 | locus YAL026C, strain drs2, stronger effect = lower value 1.01 | locus YAL030W, strain snc1, stronger effect = lower value 1.02 | locus YBL061C, strain skt5, stronger effect = lower value 1.02 | locus YBR009C, strain hhf1, stronger effect = lower value 1.01 | locus YBR021W, strain FUR4, stronger effect = lower value 0.963 | locus YBR023C, strain chs3, stronger effect = lower value 1.01 | locus YBR171W, strain sec66, stronger effect = lower value 1.02 | locus YBR229C, strain ROT2, stronger effect = lower value 1 | locus YBR231C, strain swc5, stronger effect = lower value 1.02 | locus YBR279W, strain paf1, stronger effect = lower value 1.01 | locus YCL011C, strain gbp2, stronger effect = lower value 1.02 | locus YCL016C, strain dcc1, stronger effect = lower value 1.02 | locus YCL029C, strain bik1, stronger effect = lower value 0.989 | locus YCL061C, strain MRC1, stronger effect = lower value 1.01 | locus YCL069W, strain vba3, stronger effect = lower value 1.02 | locus YCR088W, strain abp1, stronger effect = lower value 1.02 | locus YDL005C, strain med2, stronger effect = lower value 1.02 | locus YDL035C, strain GPR1, stronger effect = lower value 0.997 | locus YDL040C, strain nat1, stronger effect = lower value 1.01 | locus YDL074C, strain BRE1, stronger effect = lower value 1.06 | locus YDL101C, strain DUN1, stronger effect = lower value 1.01 | locus YDL134C, strain PPH21, stronger effect = lower value 1 | locus YDL185W, strain tfp1, stronger effect = lower value 0.959 | locus YDL192W, strain arf1, stronger effect = lower value 0.991 | locus YDR001C, strain nth1, stronger effect = lower value 1.02 | locus YDR069C, strain doa4, stronger effect = lower value 1 | locus YDR101C, strain arx1, stronger effect = lower value 0.998 | locus YDR137W, strain rgp1, stronger effect = lower value 1.03 | locus YDR150W, strain NUM1, stronger effect = lower value 0.991 | locus YDR159W, strain sac3, stronger effect = lower value 1.01 | locus YDR162C, strain NBP2, stronger effect = lower value 1.01 | locus YDR195W, strain ref2 1.02 | locus YDR297W, strain sur2, stronger effect = lower value 1.02 | locus YDR318W, strain mcm21, stronger effect = lower value 0.997 | locus YDR334W, strain swr1, stronger effect = lower value 1.02 | locus YDR335W, strain msn5, stronger effect = lower value 1.02 | locus YDR388W, stronger effect = lower value 1 | locus YDR392W, strain spt3, stronger effect = lower value 0.953 | locus YDR502C, strain sam2, stronger effect = lower value 0.994 | locus YEL003W, strain gim4, stronger effect = lower value 1.02 | locus YEL037C, strain rad23, stronger effect = lower value 1.01 | locus YEL061C, strain CIN8 (second series), stronger effect = lower value 1.02 | locus YEL061C, strain CIN8, stronger effect = lower value 1.04 | locus YER015W, strain faa2, stronger effect = lower value 1.01 | locus YER016W, strain bim1, stronger effect = lower value 1 | locus YER110C, stronger effect = lower value 0.979 | locus YER111C, strain swi4, stronger effect = lower value 1.02 | locus YER155C, strain BEM2 (second series), stronger effect = lower value 1.02 | locus YER155C, strain BEM2, stronger effect = lower value 0.984 | locus YER167W, strain BCK2, stronger effect = lower value 0.979 | locus YFR010W, strain ubp6, stronger effect = lower value 1.02 | locus YGL078C, strain dbp3, stronger effect = lower value 0.985 | locus YGL086W, strain mad1, stronger effect = lower value 0.984 | locus YGL167C, strain pmr1, stronger effect = lower value 1.02 | locus YGL173C, strain kem1, stronger effect = lower value 1.01 | locus YGL227W, strain vid30, stronger effect = lower value 1 | locus YGL240W, strain doc1, stronger effect = lower value 1.02 | locus YGL248W, strain PDE1, stronger effect = lower value 1.01 | locus YGL253W, strain hxk2, stronger effect = lower value 1.01 | locus YGR078C, strain PAC10, stronger effect = lower value 1 | locus YGR135W, strain pre9, stronger effect = lower value 1 | locus YGR229C, strain SMI1, stronger effect = lower value 1.02 | locus YGR252W, strain gcn5, stronger effect = lower value 0.986 | locus YHR013C, strain ard1, stronger effect = lower value 1.06 | locus YHR027C, strain rpn1, stronger effect = lower value 1 | locus YHR030C, strain SLT2, stronger effect = lower value 0.984 and 1.02 | locus YHR079C, strain IRE1 (second series), stronger effect = lower value 0.995 | locus YHR079C, strain IRE1, stronger effect = lower value 1.03 | locus YHR094C, strain hxt1, stronger effect = lower value 0.975 | locus YHR129C, strain ARP1, stronger effect = lower value 1.01 | locus YHR142W, strain chs7, stronger effect = lower value 1.01 | locus YHR200W, strain rpn10, stronger effect = lower value 0.992 | locus YIL066C, strain RNR3, stronger effect = lower value 1 | locus YIL073C, strain SPO22, stronger effect = lower value 0.916 | locus YIL125W, strain kgd1, stronger effect = lower value 0.988 | locus YIR030C, strain dcg1, stronger effect = lower value 1 | locus YJL092W, strain hpr5, stronger effect = lower value 1.01 | locus YJL095W, strain BCK1 (second series), stronger effect = lower value 1.01 | locus YJL095W, strain BCK1, stronger effect = lower value 1.09 and 1.01 | locus YJL115W, strain asf1, stronger effect = lower value 1.01 | locus YJL129C, strain trk1, stronger effect = lower value 1.02 | locus YJL134W, strain LCB3, stronger effect = lower value 0.985 | locus YJL154C, strain vps35, stronger effect = lower value 1.01 | locus YJL164C, strain tpk1, stronger effect = lower value 1.02 | locus YJL166W, strain qcr8, stronger effect = lower value 1.02 | locus YJL168C, strain set2, stronger effect = lower value 0.986 | locus YJL187C, strain SWE1 (second series), stronger effect = lower value 0.996 | locus YJL187C, strain SWE1, stronger effect = lower value 1.02 | locus YJR043C, strain POL32, stronger effect = lower value 1.14 | locus YJR066W, strain TOR1, stronger effect = lower value 0.961
